The panel holds about 83,000 compounds, 20% with a hit somewhere; the sample as a whole holds those more often.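 Single-concentration screen, 48 h exposure, 96-well plates. Endpoint: percent growth. Below 10 = active.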 Values without a mark were called inactive. The source made the active and inactive calls.

Among the test systems are NCI-H23 lung; NCI-H226 lung; NCI-H322M lung; HOP-62 NSCLC; NCI-H460 lung; HOP-92 NSCLC; NCI-H522 lung; A549/ATCC NSCLC; 786-0 renal; COLO 205 colon; DU-145 prostate; K-562 leukemia; MALME-3M melanoma; MDA-MB-231 breast; RXF 393 renal; SF-268 CNS; SF-295 CNS; SF-539 CNS; UACC-257 melanoma; M14 melanoma.
Assay in all cases: NCI-60 one-dose screen, 48 h (100 = growth as untreated, 0 = no growth, -100 = all killed)
Conditions in all cases: 10 µM unless noted

Turning to `Cn1c(Nc2ccc(C(F)(F)F)cc2)nc2cc(Oc3ccnc(-c4ncc(C(F)(F)F)[nH]4)c3)ccc21`, the growth in the test with NCI-H23 lung is 48.8%; in the test on NCI-H226 lung, 64.5%; in the test with NCI-H322M lung it was 30.8%; in the test on HOP-62 NSCLC, 60%; with NCI-H460 lung, 59.2%; in the test with HOP-92 NSCLC it was 67%. The growth was 40.5% in the test with NCI-H522 lung; 40.1% in the test on A549/ATCC NSCLC; 89.4% with 786-0 renal; 22.9% with COLO 205 colon; 60.4% in the test with DU-145 prostate; 61.8% in the test on K-562 leukemia. The growth in the test on MALME-3M melanoma was -11.7% (active); in the test on MDA-MB-231 breast, 51.7%; in the test on RXF 393 renal, 7.28% (active); in the test with SF-268 CNS, 46.1%; in the test with SF-295 CNS, 54.1%; in the test with SF-539 CNS, 21.2%. For the same compound, the growth is 11.9% in the test with UACC-257 melanoma and 15.7% with M14 melanoma.
For `CC(C)(C)OC(=O)N1CCC(O)[C@@H](O[Si](c2ccccc2)(c2ccccc2)C(C)(C)C)[C@H]1/C=C/c1ccccc1` (some centres undefined), the growth is 34.4% with NCI-H23 lung; 47.9% in the test with NCI-H226 lung; 83.5% in the test on NCI-H322M lung; 67.4% in the test on HOP-62 NSCLC; 36.1% in the test with NCI-H460 lung; 36% in the test with HOP-92 NSCLC. The growth was 30.1% in the test with NCI-H522 lung; 41.9% in the test with A549/ATCC NSCLC; 52.2% with 786-0 renal; 49% in the test with COLO 205 colon; 57.6% with DU-145 prostate; 38.7% with K-562 leukemia. The growth is 47.3% with MALME-3M melanoma; 49.5% in the test with MDA-MB-231 breast; 6.38% (active) in the test on RXF 393 renal; 52.5% in the test on SF-268 CNS; 36.7% in the test with SF-295 CNS; 57.1% with SF-539 CNS. Moreover, the growth in the test with UACC-257 melanoma was 40.8%; in the test on M14 melanoma, 50%.
Consider `CC/C(=C(/c1ccc(Cl)cc1)c1ccc(OCCN2CCCCC2)cc1)c1ccc(Cl)cc1`, for which the growth in the test on NCI-H23 lung is 61.9%; with NCI-H226 lung it was 84.5%; in the test with NCI-H322M lung it was 93.1%; in the test with HOP-62 NSCLC it was 86.8%; in the test with NCI-H460 lung, 79.7%; in the test on HOP-92 NSCLC it was 85.2%. Moreover, the growth is 65.3% with NCI-H522 lung; 73% with A549/ATCC NSCLC; 76.7% in the test with 786-0 renal; 70.4% in the test on COLO 205 colon; 89.8% with DU-145 prostate; 26.2% in the test on K-562 leukemia. Besides, the growth was 82.9% with MALME-3M melanoma; 94.3% with MDA-MB-231 breast; 96.6% in the test with RXF 393 renal; 88% in the test with SF-268 CNS; 60.6% with SF-295 CNS; 87.8% in the test on SF-539 CNS. The growth in the test on UACC-257 melanoma is 78.3%; with M14 melanoma, 76.6%.
Turning to `Cc1cc2c(F)c(Oc3ncnn4cc(OC[C@@H](C)OC(=O)[C@H](C)N)c(C)c34)ccc2[nH]1`, the growth is 27.6% in the test on NCI-H23 lung; 50.2% in the test on NCI-H226 lung; 41.1% with NCI-H322M lung; 34.8% with HOP-62 NSCLC; 38.7% in the test with NCI-H460 lung; 39.2% in the test with HOP-92 NSCLC. For the same compound, the growth is 58.1% in the test on NCI-H522 lung; 35.8% with A549/ATCC NSCLC; 72.3% in the test on 786-0 renal; -6.99% (active) with COLO 205 colon; 66.5% in the test on DU-145 prostate; 41.5% in the test on K-562 leukemia. Further, the growth is 11.4% in the test on MALME-3M melanoma; 39.8% in the test on MDA-MB-231 breast; 43.8% with RXF 393 renal; 74.7% in the test with SF-268 CNS; 77.6% with SF-295 CNS; 73.5% with SF-539 CNS. Besides, the growth was -15.9% (active) in the test on UACC-257 melanoma and 16.3% in the test on M14 melanoma.
`Cc1cnc(Nc2ccc(OCCN3CCCC3)cc2)nc1Nc1cccc(S(=O)(=O)NC(C)(C)C)c1`: the growth in the test with NCI-H23 lung is 15.8%; in the test on NCI-H226 lung, -61.9% (active); in the test with NCI-H322M lung it was 28%; in the test on HOP-62 NSCLC it was -8.87% (active); in the test with NCI-H460 lung it was 10.4%; with HOP-92 NSCLC it was -72.1% (active). The growth in the test with NCI-H522 lung was -46.4% (active); with A549/ATCC NSCLC, -53.6% (active); in the test on 786-0 renal, -84.8% (active); with COLO 205 colon it was -67.6% (active); with DU-145 prostate it was 17.6%; with K-562 leukemia, 1.89% (active). For the same compound, the growth in the test on MALME-3M melanoma was -34.1% (active); in the test with MDA-MB-231 breast, 6.69% (active); in the test on RXF 393 renal, -86.7% (active); in the test with SF-268 CNS it was -10.9% (active); with SF-295 CNS, 15.5%; in the test with SF-539 CNS, -83.2% (active). Besides, the growth with UACC-257 melanoma is -78.9% (active); in the test on M14 melanoma, -48% (active).
With `O=C(O)c1ccc2c(c1)nc(Nc1cccc(Cl)c1)c1ccncc12`, the growth was 2.72% (active) in the test with NCI-H23 lung; 3.78% (active) with NCI-H226 lung; -25.5% (active) in the test on NCI-H322M lung; -1.83% (active) in the test on HOP-62 NSCLC; 14.7% in the test with NCI-H460 lung; -20.3% (active) in the test on HOP-92 NSCLC. The growth is -35.7% (active) with NCI-H522 lung; 27.8% in the test on A549/ATCC NSCLC; 17.5% in the test with 786-0 renal; -16.8% (active) with COLO 205 colon; 33.7% in the test on DU-145 prostate; 8.63% (active) in the test on K-562 leukemia. For the same compound, the growth in the test with MALME-3M melanoma is -10.2% (active); with MDA-MB-231 breast, 3.58% (active); with RXF 393 renal, -9.7% (active); in the test on SF-268 CNS, 14.8%; in the test on SF-295 CNS it was 6.7% (active); in the test with SF-539 CNS it was -23.8% (active). Moreover, the growth in the test with UACC-257 melanoma is -7.85% (active); in the test on M14 melanoma, -0.117% (active).
Turning to `Cc1cc2c(-c3nc4ccccn4c3N)c(O)c(O)cc2c(O)c1-c1c(C)cc2c(-c3nc4ccccn4c3N)c(O)c(O)cc2c1O`, the growth was 9.67% (active) in the test with NCI-H23 lung; 26% with NCI-H226 lung; 29.3% with NCI-H322M lung; 11.3% with HOP-62 NSCLC; 7% (active) with NCI-H460 lung; -8.82% (active) in the test on HOP-92 NSCLC. The growth is -3.16% (active) in the test with NCI-H522 lung; 16.4% with A549/ATCC NSCLC; 32.4% in the test on 786-0 renal; -48.5% (active) in the test with COLO 205 colon; 26% with DU-145 prostate; 14.6% with K-562 leukemia. In addition, the growth in the test with MALME-3M melanoma is -0.749% (active); with MDA-MB-231 breast, 13.6%; in the test with RXF 393 renal it was 25.3%; in the test on SF-268 CNS, 20.4%; with SF-295 CNS, 2.67% (active); with SF-539 CNS, 14.9%. Also, in the test with M14 melanoma, the growth was 25.1%.
